This is part of a sample that, as a whole, favours compounds with a hit. Of some 83,000 tested, about 20% had one in any assay.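 Each cell line was grown in a 96-well plate and treated with one concentration of compound for 48 hours. Values below 10 were considered active.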 Values without a mark were called inactive. Active and inactive are the calls of the source.

The values below come from PubChem BioAssay (NCI).

Test systems include SR leukemia; RPMI-8226 leukemia; OVCAR-8 ovarian; OVCAR-5 ovarian; OVCAR-4 ovarian; SK-OV-3 ovarian; IGROV1 ovarian; OVCAR-3 ovarian; HS 578T breast; NCI/ADR-RES ovarian; T-47D breast; BT-549 breast; MDA-MB-435 melanoma; SW-620 colon; MCF7 breast; HCT-116 colon; HCC-2998 colon; KM12 colon.
What all share (test): NCI-60 one-dose screen, 48 h (100 = growth as untreated, 0 = no growth, -100 = all killed)
Holding throughout (details): 10 µM

Turning to `NC1CCC(Nc2nc(NCc3cc(Cl)ccc3O)c3ncn(C4CCCC4)c3n2)CC1` (stereo not given), the growth is -15.9% (active) with SR leukemia; -25.1% (active) in the assay on RPMI-8226 leukemia; 8.24% (active) in the assay with OVCAR-8 ovarian; 17.3% in the assay with OVCAR-5 ovarian; -6.96% (active) in the assay with OVCAR-4 ovarian; 2.6% (active) in the assay with SK-OV-3 ovarian. Moreover, the growth in the assay on IGROV1 ovarian was 1.62% (active); in the assay on OVCAR-3 ovarian, -20.2% (active); in the assay with HS 578T breast, -1.92% (active); in the assay with NCI/ADR-RES ovarian, 26.3%; in the assay with T-47D breast, -28% (active); in the assay with BT-549 breast, -21.2% (active). For the same compound, the growth with MDA-MB-435 melanoma is -43.9% (active); in the assay with SW-620 colon, 3.11% (active); with MCF7 breast it was -58.9% (active); with HCT-116 colon, -17.6% (active); in the assay with HCC-2998 colon, -39.5% (active); in the assay with KM12 colon, 1.98% (active).
On to `O=C(OCc1ncc(-c2ccc(C(F)(F)F)cc2)c(NC2CCCCCC2)n1)c1c(F)c(F)c(F)c(F)c1F`, for which the growth in the assay on SR leukemia is 39.4%; with RPMI-8226 leukemia it was -6.54% (active); in the assay with OVCAR-8 ovarian, 44.1%; with OVCAR-5 ovarian, 88.3%; in the assay on OVCAR-4 ovarian, 49.4%; in the assay with SK-OV-3 ovarian it was 91.8%. Also, the growth was 63.7% in the assay with IGROV1 ovarian; 29.8% in the assay with OVCAR-3 ovarian; 65.3% with HS 578T breast; 96.3% in the assay with NCI/ADR-RES ovarian; 28.3% with T-47D breast; 67.8% in the assay with BT-549 breast. Further, the growth with MDA-MB-435 melanoma was 57.3%; in the assay on SW-620 colon it was 64.5%; in the assay on MCF7 breast it was 51%; in the assay with HCT-116 colon it was 52.6%; in the assay on HCC-2998 colon, 84.2%; in the assay with KM12 colon it was 45.6%.
On to `N#CCC1CCCC1`, for which the growth was 81.6% in the assay on SR leukemia; 97.2% in the assay with RPMI-8226 leukemia; 98.9% with OVCAR-8 ovarian; 105% in the assay on OVCAR-5 ovarian; 95.7% in the assay on OVCAR-4 ovarian; 104% in the assay with SK-OV-3 ovarian. Further, the growth was 118% in the assay with IGROV1 ovarian; 121% in the assay with OVCAR-3 ovarian; 106% in the assay with HS 578T breast; 101% in the assay with NCI/ADR-RES ovarian; 101% in the assay with T-47D breast; 112% with BT-549 breast. Moreover, the growth in the assay on MDA-MB-435 melanoma is 91.2%; with SW-620 colon it was 104%; in the assay on MCF7 breast it was 92.8%; in the assay on HCT-116 colon it was 99.8%; in the assay with HCC-2998 colon it was 104%; in the assay with KM12 colon, 110%.
Regarding `COc1ccc(-c2nc(NC(=O)CS(=O)(=O)c3ccc(F)cc3)sc2C)cc1`, the growth in the assay on SR leukemia was 32.5%; with RPMI-8226 leukemia it was -0.965% (active); in the assay on OVCAR-8 ovarian, 74%; in the assay with OVCAR-5 ovarian, 95.4%; in the assay with OVCAR-4 ovarian, 69.8%; with SK-OV-3 ovarian, 73.6%. Also, the growth was 54.5% with IGROV1 ovarian; 56% with OVCAR-3 ovarian; 79.5% in the assay with HS 578T breast; 50.6% in the assay on NCI/ADR-RES ovarian; 33.2% with T-47D breast; 66.3% with BT-549 breast. Further, the growth was 75% with MDA-MB-435 melanoma; 50.9% with SW-620 colon; 57.9% in the assay with MCF7 breast; 44.7% in the assay with HCT-116 colon; 47.4% in the assay with HCC-2998 colon.
With `COc1ccc(-c2oncc2-c2cc(OC)c3c(c2)OCO3)cc1`, the growth with SR leukemia is 7.62% (active); with RPMI-8226 leukemia it was 23.8%; in the assay on OVCAR-8 ovarian, 35.6%; in the assay on OVCAR-5 ovarian, 37.9%; in the assay with OVCAR-4 ovarian, 66.2%; with SK-OV-3 ovarian it was 19.7%. Moreover, the growth in the assay with IGROV1 ovarian was 53.3%; in the assay with OVCAR-3 ovarian it was 7.36% (active); with HS 578T breast, 4.09% (active); in the assay on NCI/ADR-RES ovarian, 18.5%; in the assay on T-47D breast, 34.7%; in the assay with BT-549 breast, 2.88% (active). The growth in the assay with MDA-MB-435 melanoma is -35.5% (active); in the assay on SW-620 colon it was 16.4%; in the assay on MCF7 breast, 18%; with HCT-116 colon, 14.1%; in the assay with HCC-2998 colon, 56%; with KM12 colon, 31.3%.
For `Fc1ccc2[nH]c3c(NCCCN4CCOCC4)ncnc3c2c1`, the growth in the assay with SR leukemia is 52.1%; with RPMI-8226 leukemia it was 46.4%; in the assay on OVCAR-8 ovarian, 68.3%; in the assay on OVCAR-5 ovarian, 85.6%; in the assay on OVCAR-4 ovarian it was -38.6% (active); with SK-OV-3 ovarian it was 33.4%. For the same compound, the growth in the assay on IGROV1 ovarian is 50.8%; with OVCAR-3 ovarian, 59.7%; with HS 578T breast, 34.5%; with NCI/ADR-RES ovarian, 72.7%; with T-47D breast, 54.6%; in the assay on BT-549 breast, 96.4%. Besides, the growth in the assay with MDA-MB-435 melanoma was 88.3%; in the assay with SW-620 colon, 69.6%; in the assay with MCF7 breast it was 84.7%; in the assay on HCT-116 colon, 47.4%; in the assay on HCC-2998 colon, 75.4%.
For `Cc1ccc(C(=O)O)c(N)c1C`, the growth with SR leukemia was 98.4%; with RPMI-8226 leukemia, 98.7%; in the assay with OVCAR-8 ovarian it was 100%; with OVCAR-5 ovarian, 106%; with OVCAR-4 ovarian, 99.3%; with SK-OV-3 ovarian, 93.5%. Further, the growth in the assay with IGROV1 ovarian is 91%; with OVCAR-3 ovarian, 104%; in the assay on HS 578T breast it was 106%; with NCI/ADR-RES ovarian, 106%; with T-47D breast it was 94.5%; with BT-549 breast, 94.3%. Besides, the growth with MDA-MB-435 melanoma is 105%; in the assay with SW-620 colon it was 104%; with MCF7 breast, 92.6%; with HCT-116 colon, 92%; in the assay on HCC-2998 colon it was 106%; in the assay with KM12 colon, 95%.
For the compound `CC[C@@]1(C(N)=O)CC2C=CC1C2` (stereo not given in full), the growth was 85.8% with SR leukemia; 102% with RPMI-8226 leukemia; 106% with OVCAR-8 ovarian; 113% with OVCAR-5 ovarian; 114% in the assay with OVCAR-4 ovarian; 103% in the assay with SK-OV-3 ovarian. For the same compound, the growth in the assay with IGROV1 ovarian is 123%; in the assay with OVCAR-3 ovarian, 132%; in the assay on HS 578T breast, 118%; in the assay with NCI/ADR-RES ovarian, 113%; in the assay on T-47D breast, 103%; in the assay with BT-549 breast, 104%. Moreover, the growth with MDA-MB-435 melanoma is 106%; in the assay with SW-620 colon, 113%; with MCF7 breast, 99.5%; in the assay on HCT-116 colon, 104%; in the assay on HCC-2998 colon it was 108%; in the assay on KM12 colon, 119%.
`O=C(CCCC(=O)N/N=C/c1cc(Cl)ccc1O)N/N=C\c1cc(Cl)ccc1O`: the growth with SR leukemia is 1.74% (active); with RPMI-8226 leukemia it was 27.3%; in the assay with OVCAR-8 ovarian, 20.3%; in the assay with OVCAR-5 ovarian, 67.4%; in the assay with OVCAR-4 ovarian, 22.1%; in the assay on SK-OV-3 ovarian, 13.9%. For the same compound, the growth was 31.2% in the assay on IGROV1 ovarian; 35.5% in the assay with OVCAR-3 ovarian; 68.4% with HS 578T breast; 14.1% in the assay on NCI/ADR-RES ovarian; 24.1% with T-47D breast; 29.2% in the assay with BT-549 breast. For the same compound, the growth in the assay with MDA-MB-435 melanoma was 45.1%; in the assay on SW-620 colon, 30.9%; with MCF7 breast, 14.3%; in the assay with HCT-116 colon it was 24.7%; in the assay with HCC-2998 colon, 29.2%; in the assay with KM12 colon, 27.8%.
